An excerpt weighted towards active compounds, which were near 1.4% of everything screened.
AmpC inh no detg – qHTS Inhibitors of AmpC Beta-Lactamase (assay without detergent) | AID 485341, 2010 | P00811 | AmpC nitrocefin hydrolysis, absorbance 480 nm, 0.0001% Triton | Potency, µM (series often up to 57.1 µM), for inactives: at the top dose activity change, negative = inhibition, actives largely listed as inhibitors | hit rate 0.52% among 330,000;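 further: plate controls were no compound for no effect and no enzyme for full effect; nearly all actives have a fitted effect of over 20% in size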
Target sequence (P00811 whole entry, looked up): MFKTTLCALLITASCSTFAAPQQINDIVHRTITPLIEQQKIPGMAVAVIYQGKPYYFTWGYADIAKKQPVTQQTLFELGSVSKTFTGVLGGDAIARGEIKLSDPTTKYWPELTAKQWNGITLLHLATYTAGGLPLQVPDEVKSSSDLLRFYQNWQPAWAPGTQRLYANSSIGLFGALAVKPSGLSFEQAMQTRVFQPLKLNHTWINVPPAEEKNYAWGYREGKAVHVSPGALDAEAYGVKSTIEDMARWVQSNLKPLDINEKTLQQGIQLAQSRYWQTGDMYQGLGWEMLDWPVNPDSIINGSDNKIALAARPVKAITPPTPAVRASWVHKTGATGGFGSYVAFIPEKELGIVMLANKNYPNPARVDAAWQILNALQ
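AmpC (5.3 nM in the dispensed reagent) in 20 mM phosphate pH 7.0 with 0.01% (detergent screen) or 0.0001% Triton X-100 was preincubated with compounds for 15 min at room temperature. Nitrocefin was then added from an 800 uM solution, and hydrolysis was followed at 480 nm.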
SARS PLpro yeast – qHTS of Yeast-based Assay for SARS-CoV PLP | S. cerevisiae expressing SARS-CoV PLpro, growth rescue | Potency, µM (top dose mostly 32.9 µM), inactives show at the top dose activity, positive = growth rescue, hits mostly activators | hit rate 0.19% among 330,000 | AID 485353, 2010; calls by dose curve; further: 0% is about no effect; nearly all actives have a fitted effect of over 55% in size
VACV mCherry inh – qHTS for Stage-Specific Inhibitors of Vaccinia Orthopoxvirus: mCherry Reporter Primary qHTS; Vaccinia virus mCherry reporter infection, fluorescence; Potency, µM (top dose mostly 36.5 µM), inactives show at the top dose activity change, negative = inhibition, hits mostly inhibitors; hit rate 0.63% among 310,000; AID 720579, 2013; calls by dose curve; tested in A549 cells; further: on the % scale 0 is the no-effect control and ±100 the full control effect; nearly all actives have a fitted effect of over 35% in size
AMA1-RON2 inh – qHTS for Inhibitors of AMA1-RON; Towards Development of Antimalarial Drug Lead: Primary Screen. Plasmodium falciparum AMA1 (3D7) - RON2 peptide interaction. AlphaScreen AMA1-biotinylated RON2 peptide binding. Potency, µM (titrated, usually from 58.2 µM), for the others: top-dose activity change, negative = inhibition, usual class: inhibitors. hit rate 0.2% among 360,000. AID 720542, 2013;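 further: 0% = vehicle wells and -100% = peptide control; nearly all actives have a fitted effect of over 45% in size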
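AMA1 (3D7) with his tag at 25 nM final met compounds first, then biotinylated RON2 peptide at 25 nM; detection used donor plus acceptor beads, 10 µg/mL apiece, read by AlphaScreen after 30 min at room temperature.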
AmpC detergent – qHTS Inhibitors of AmpC Beta-Lactamase (assay with detergent). P00811. AmpC hydrolysis of nitrocefin, absorbance 480 nm, 0.01% Triton. Potency, µM (top dose mostly 114 µM), without a hit: at the highest dose activity change, negative = inhibition, actives largely listed as inhibitors. hit rate 0.041% among 370,000. AID 485294, 2010;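 further: 0% = no-compound wells and -100% = no-enzyme wells; nearly all actives have a fitted effect of over 25% in size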
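AmpC (5.3 nM in the dispensed reagent) in 20 mM phosphate pH 7.0 with 0.01% (detergent screen) or 0.0001% Triton X-100 was preincubated with compounds for 15 min at room temperature. Nitrocefin was then added from an 800 uM solution, and hydrolysis was followed at 480 nm.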
VACV Venus inh – qHTS for Stage-Specific Inhibitors of Vaccinia Orthopoxvirus: Venus Reporter Primary qHTS; Vaccinia virus Venus reporter expression, fluorescence; Potency, µM (titrated, usually from 36.5 µM), inactives show at the top dose activity change, negative = inhibition, most hits filed as inhibitors; hit rate 0.46% among 330,000; calls by dose curve; tested in A549 cells; further: on the % scale 0 is the no-effect control and ±100 the full control effect; nearly all actives have a fitted effect of over 30% in size
Active calls of the source: *; ! = repeats disagree. Unless noted, the call rests on the fitted dose curve; in most records, active means well fitted curve in the direction sought with a large enough effect; inconclusive means small, poorly fitted or top-dose-only effect, or another doubt; inactive means no such curve, though single readings can be large; an effect the other way counts as inactive or inconclusive. Potency means the concentration at half of the fitted maximal effect.

For C=C1C=C(C(F)F)n2ncc(C(=O)NCc3ccc(Cl)cc3Cl)c2N1 the results were VACV mCherry inh -21.3% and VACV Venus inh -13.0%.
`C=C1C=C(C(F)F)n2ncc(C(=O)NCc3ccccc3OC)c2N1` gave VACV mCherry inh -29.1% and VACV Venus inh -19.0%.
Screening O=C(Nc1nc(-c2cccs2)cs1)c1ccc(Cl)cc1 returned AmpC inh no detg 28.2µM*, SARS PLpro yeast -25.0%, VACV mCherry inh -10.6%, AMA1-RON2 inh -4.4%, AmpC detergent 6.1% and VACV Venus inh -18.0%.
`NS(=O)(=O)c1ccc(N/N=C/c2ccc(O)c(O)c2O)c([N+](=O)[O-])c1` gave AmpC inh no detg 7.08µM*, SARS PLpro yeast 9.4%, VACV mCherry inh inconclusive, AMA1-RON2 inh inconclusive, AmpC detergent -13.2% and VACV Venus inh -4.5%.
FC(F)(F)c1cccc(Nc2nc3nonc3nc2Nc2ccc(Cl)cc2)c1 was read as VACV mCherry inh 2µM*, AmpC detergent 15.1% and VACV Venus inh 1.78µM*.
`Cc1ccc(-c2nn(-c3ccccc3)cc2CO)cc1` gave AmpC inh no detg -4.4%, SARS PLpro yeast -1.8%, VACV mCherry inh inconclusive, AMA1-RON2 inh 19.5%, AmpC detergent 0.4% and VACV Venus inh -23.4%.
Cc1cc(C)nc(N/N=C/c2ccccc2OCc2ccccc2)n1 was read as AmpC inh no detg -49.5%, SARS PLpro yeast -12.0%, VACV mCherry inh -5.6%, AMA1-RON2 inh 37.7%, AmpC detergent -4.8% and VACV Venus inh -22.4%.
Screening CCCCc1nc(Cl)c(CO)n1Cc1ccc(-c2ccccc2-c2nn[nH]n2)cc1 returned AmpC inh no detg -29.7%, SARS PLpro yeast -1.2%, VACV mCherry inh -11.4%, AMA1-RON2 inh 7.5%, AmpC detergent inconclusive and VACV Venus inh -13.6%.
For CN(C)C(=O)CSc1nnc(-c2cc(-c3cccs3)nc3ccccc23)o1 the results were AmpC inh no detg 1.3%, SARS PLpro yeast -1.7%, AMA1-RON2 inh 9.1%, AmpC detergent -7.7% and VACV Venus inh 5.01µM*.
`Cn1c(Oc2ccccc2NCc2cc(Br)ccc2O)cc(=O)n(C)c1=O` gave AmpC inh no detg 22.4µM*, SARS PLpro yeast -0.4%, AMA1-RON2 inh -1.6%, AmpC detergent inconclusive and VACV Venus inh inconclusive.
Screening COc1ccc2nc(C)cc(N/N=C/c3ccc(F)cc3)c2c1 returned AmpC inh no detg -32.2%, SARS PLpro yeast -3.5%, VACV mCherry inh inconclusive, AMA1-RON2 inh 2.7%, AmpC detergent -9.0% and VACV Venus inh 10µM*.
For N/C(=N\c1nc2ccccc2o1)NC(=O)/C=C/c1ccccc1 the results were AmpC inh no detg 5.01µM*, SARS PLpro yeast -1.2%, VACV mCherry inh -24.0%, AMA1-RON2 inh 95.3%, AmpC detergent -4.0% and VACV Venus inh 4.6%.
For CCOC(=O)N1CCN(C(=O)c2ccc(-c3ccccc3OC)nc2N2CCC(N3CCCC(CO)C3)CC2)CC1 (stereo not drawn) the results were VACV mCherry inh -8.9% and VACV Venus inh -5.1%.
Screening CCCOc1ccc(C(=O)Nc2ccc(S(=O)(=O)NC3=NCCCCC3)cc2)cc1 returned AmpC inh no detg 29.0%, SARS PLpro yeast 6.7%, VACV mCherry inh 8.91µM*, AMA1-RON2 inh -9.4%, AmpC detergent -0.1% and VACV Venus inh inconclusive.
Cc1ccc(CN2CCOc3ccc(CN4CCC(O)(c5cccnc5)CC4)cc3C2)cc1 was read as VACV mCherry inh -27.8% and VACV Venus inh -21.1%.
Screening CC(=O)OC1CC2(O)C3CCC4CC(O)CCC4(C)C3CCC2(C)C1C1=CC(=O)OC1 (stereo not drawn) returned VACV mCherry inh 35.5µM*, AMA1-RON2 inh 3.0% and VACV Venus inh inconclusive.
Screening CCOc1ncccc1C(=O)Nc1ccc(S(=O)(=O)NC2=NCCCCC2)cc1 returned AmpC inh no detg -12.8%, SARS PLpro yeast 1.2%, VACV mCherry inh inactive, AMA1-RON2 inh 2.0%, AmpC detergent 1.5% and VACV Venus inh -3.3%.
CCOc1ccc(C2c3c(oc4ccc(C)cc4c3=O)C(=O)N2c2nc(C)c(C)s2)cc1OC (stereo not drawn) was read as VACV mCherry inh -12.4%, AmpC detergent -0.2% and VACV Venus inh -8.8%.
Screening CC(C)C(=O)Nc1ccc(/C=C2\C=Cc3ccccc32)cc1 returned VACV mCherry inh 35.2% and VACV Venus inh -8.5%.
CC1(C)CC(=O)C2=C(C1)NC1=C(C(=O)c3ccccc31)C2c1ccc(O)cc1 (stereo not drawn) was read as AmpC inh no detg -33.5%, SARS PLpro yeast 10.7%, VACV mCherry inh inconclusive, AMA1-RON2 inh -15.5%, AmpC detergent -4.1% and VACV Venus inh 11.2µM*.
O=[N+]([O-])c1ccc(NC(c2ccccc2)c2ccc3cccnc3c2O)cc1 (stereo not drawn) was read as VACV mCherry inh inconclusive, AMA1-RON2 inh 68.9% and VACV Venus inh inconclusive.
Screening CS(=O)(=O)c1ncc(Cl)c(C(=O)N(Cc2ccc(Cl)cc2)Cc2ccco2)n1 returned VACV mCherry inh inconclusive, AmpC detergent -8.9% and VACV Venus inh 15.8µM*.
Cc1cc(C(=O)N2CCOc3ccc(CN4CCC(Oc5cccnc5)CC4)cc3C2)c(C)o1 was read as VACV mCherry inh -9.1% and VACV Venus inh 2.6%.
`C=C1[C@@H](O)CN(Cc2ccc(OC)cc2)S1(=O)=O` gave VACV mCherry inh inconclusive and VACV Venus inh 28.2µM*.
For CCN(CC)c1ccc(N)cc1 the results were AmpC inh no detg -6.4%, SARS PLpro yeast 3.0%, VACV mCherry inh inconclusive, AMA1-RON2 inh 11.2µM*, AmpC detergent -3.2% and VACV Venus inh -20.2%.
Cc1c(C(=O)N2CC3CCC2C3)sc2ncnc(NCc3ccco3)c12 (stereo not drawn) was read as VACV mCherry inh -1.8% and VACV Venus inh -17.4%.
For CN(C)CCCNC(=O)/C(=C\c1ccc(-c2ccc(Br)cc2)o1)NC(=O)c1ccccc1 the results were AmpC inh no detg 244.6%, SARS PLpro yeast 11.6%, VACV mCherry inh 11.2µM*, AMA1-RON2 inh -20.7%, AmpC detergent inconclusive and VACV Venus inh 12.6µM*.

Screening results from PubChem BioAssay.
